Screening data deposited in PubChem by National Center for Advancing Translational Sciences (NCATS).
Rows were chosen to be rich in hits. Some 7.3% of all compounds tested hit in one or more screens of this group.
p53 reactivator: qHTS assay for re-activators of p53 using a Luc reporter. AID 504706, 2011. H1299 p53-A138V BP100-luciferase reporter, luminescence, 24 h. Potency, µM (doses to about 92.2 µM), for inactives: at the highest dose activity change, positive = activation, hits mostly activators. 320,000 tested, 0.063% active; further: % of control where 0% means no effect; nearly all actives have a fitted effect of over 45% in size
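p53-null H1299 cells stably carrying temperature-sensitive p53-A138V and a BP100-luciferase reporter were pinned with compounds (4-point, 1:5 series) and held 24 hrs at 37 deg C. Luminescence was read 10 min after detection reagent.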
FLuc modulator: qHTS profiling assay for firefly luciferase inhibitor/activator using purifed enzyme and Km concentrations of substrates (counterscreen for miR-21 project); Luciferin 4-monooxygenase (Photinus pyralis), P08659; purified FLuc, Km substrates, luminescence inhibition; 360,000 tested, 6.9% active; Potency, µM (titrated, usually from 57.5 µM), inactives show top-dose activity change, negative = inhibition, usual class: inhibitors;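 further: plate controls were vehicle for no effect and reference inhibitor for full effect; nearly all actives have a fitted effect of over 55% in size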
Target sequence (P08659 whole entry, looked up): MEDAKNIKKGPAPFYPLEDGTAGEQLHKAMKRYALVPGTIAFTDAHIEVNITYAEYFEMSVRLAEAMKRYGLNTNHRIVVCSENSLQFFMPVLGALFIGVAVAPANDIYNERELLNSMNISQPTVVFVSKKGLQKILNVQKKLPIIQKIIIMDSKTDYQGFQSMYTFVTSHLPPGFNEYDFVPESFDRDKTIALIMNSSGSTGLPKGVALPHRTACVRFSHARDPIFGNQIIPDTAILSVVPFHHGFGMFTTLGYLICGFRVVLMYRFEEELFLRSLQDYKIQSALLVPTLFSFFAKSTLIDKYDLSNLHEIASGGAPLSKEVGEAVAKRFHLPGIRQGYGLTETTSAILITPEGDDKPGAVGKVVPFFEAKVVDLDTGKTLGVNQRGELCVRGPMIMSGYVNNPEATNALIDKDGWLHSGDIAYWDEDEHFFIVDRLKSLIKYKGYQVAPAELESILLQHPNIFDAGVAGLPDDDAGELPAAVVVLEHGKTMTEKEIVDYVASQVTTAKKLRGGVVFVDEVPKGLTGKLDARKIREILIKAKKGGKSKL
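Purified P. pyralis luciferase, 10 nM final, with Km-level 10 uM D-luciferin and 10 uM ATP in 50 mM Tris acetate pH 7.5, 10 mM Mg acetate, 0.01% Tween-20, 0.05% BSA; 6-point qHTS titration about 60 µM downward; luminescence read.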
Rab9 promoter act: qHTS Assay for Rab9 Promoter Activators. Huh7 Rab9 promoter-luciferase reporter, luminescence, 24 h. Potency, µM (doses to about 9.22 µM), without a hit: at the highest dose activation, negative = inhibition, usual class: activators. 320,000 tested, 2.8% active. AID 485297, 2010; further: % of control where 0% means no effect; nearly all actives have a fitted effect of over 60% in size
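Stable Rab9-luc Huh7, 1500 cells/well, 2 h settle; cmpd in DMSO, 24 h, 37 °C/5% CO2; luciferase reagent 10 min RT; luminescence.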
SMN2 splice up: qHTS Assay for Enhancers of SMN2 Splice Variant Expression | AID 1458, 2008 | HEK293 SMN2-luciferase splicing reporter, luminescence, 30-36 h | 210,000 tested, 2.8% active | Potency, µM (top dose mostly 46.1 µM), without a hit: at the top dose activity change, positive = activation, most hits filed as activators; further: % of control where 0% means no effect; nearly all actives have a fitted effect of over 55% in size
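qHTS luciferase splicing reporter: luminescence rises when SMN2 exon 7 is included in transfected HEK293 cells. Compound exposure lasted 30-36 h at 37C, with 4.5 mM final sodium butyrate as control, followed by a ONE-Glo read.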
NPC1 promoter act: qHTS Assay for NPC1 Promoter Activators; Huh7 NPC1 promoter luciferase reporter, 24 h; 320,000 tested, 2.4% active; Potency, µM (highest dose often 9.22 µM), without a hit: top-dose activation, usual class: activators; further: % of control where 0% means no effect; nearly all actives have a fitted effect of over 60% in size
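NPC1 promoter–luciferase Huh7 cells; 24 h compound; luminescence.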
ELG1 genotoxic: qHTS screen for small molecules that induce genotoxicity in human embryonic kidney (HEK293T) cells expressing luciferase-tagged ELG1. AID 504466, 2011. Potency, µM (doses to about 46 µM), without a hit: at the highest dose activity change, positive = activation, actives largely listed as activators. HEK293T ELG1-luciferase reporter, luminescence, 16 h. 330,000 tested, 1.3% active; further: % of control where 0% means no effect; nearly all actives have a fitted effect of over 60% in size
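Genotoxic stress is detected as increased luminescence from luciferase-tagged ELG1 in HEK293T cells, measured with ONE-Glo after a 16 hr treatment at 37 °C.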
* = called active by the depositor; ? = inconclusive; · = not tested or not shown; [ ] = dose if it differs, or a comment. The call rests on the fitted dose curve; in most records, active means well fitted curve in the direction sought with a large enough effect; inconclusive means small, poorly fitted or top-dose-only effect, or another doubt; inactive means no such curve, though single readings can be large; an effect the other way counts as inactive or inconclusive. Potency means the concentration at half of the fitted maximal effect.

SMILES	p53 reactivator	FLuc modulator	Rab9 promoter act	SMN2 splice up	NPC1 promoter act	ELG1 genotoxic
CCOC(=O)C(=Cc1ccc(OCc2ccc([N+](=O)[O-])cc2)c(OC)c1)C(=O)OCC	-12.4%	15.1µM*	-2.3%	-12.8%	-3.1%	-8.8%
O=C(c1ccco1)N1CCCC(Nc2ccc3c(c2)OCCO3)C1 (stereo unspecified)	?	23.9µM*	?	·	?	?
Cc1cc(NC(=O)c2ccco2)ccc1NC(=O)Cc1cccs1	25.8%	15.1µM*	11.5%	17.9%	14.1%	12.7%
Cc1cc(C)cc(-n2ccnc2SCC(=O)Nc2ccc3c(c2)OCO3)c1	·	-14.6%	·	·	·	·
COc1cc(OC)cc(C(=O)NCC(=O)N2CCCCC2)c1	0.4%	-1.7%	9.5%	7.1%	-1.0%	-5.4%
Cc1ccc(C(=O)NCCc2cccc(Cl)c2)cc1[N+](=O)[O-]	?	26.9µM*	25.5%	23.8%	22.4%	13.4%
COc1ccc(/C(C)=N/N2C(=O)c3ccccc3NC2c2ccc(O)c(OC)c2)cc1 (stereo unspecified)	9.3%	13.5µM*	?	·	15.9%	?
Cc1cccc2c1[nH]c1nc(N/N=C\c3ccco3)nnc12	-4.1%	-11.7%	13.7%	-1.0%	10.9%	3.3%
CC(C)(C)c1ccc(OCCn2cc(C(=O)c3ccco3)c3ccccc32)cc1	·	-3.7%	·	-3.5%	·	·
CC(NC(=O)CCc1nnc(-c2ccc(-c3ccccc3)cc2)o1)c1nccs1 (stereo unspecified)	-6.5%	16.9µM*	13.3%	10µM*	18.1%	3.9%
CC(C)(C)OC(=O)C[C@H]1C/C=C\C[C@H](CC(=O)NCCO)C(=O)NC[C@H](c2ccccc2)OC1=O	-0.6%	·	·	·	·	2.7%
O=C(c1cc(-c2ccccc2)on1)N1CCN(c2ccccc2)CC1	18.2%	23.9µM*	-2.2%	·	0.7%	-4.8%
Cc1c(NC(=O)CSc2nc3ccccc3c(=O)n2C(C)C)c(=O)n(-c2ccccc2)n1C	-3.1%	-0.9%	-4.0%	·	-1.2%	0.4%
c1ccc2c(-c3csc(-c4ccncc4)n3)c[nH]c2c1	3.6%	7.57µM*	?	12.6µM*	1.0%	?
Nc1c(C(=O)Nc2ccc3c(c2)OCCO3)nnn1Cc1cccc(Br)c1	19.7%	?	3.98µM*	·	?	8.3%
Nc1ccc(C(=O)OCCCc2nc3cc4ccccc4cc3[nH]2)cc1	1.7%	15.1µM*	18.6%	·	1.3%	-1.5%
CN(C)CCCN(C(=O)c1sc2ccccc2c1Cl)c1nc2ccc(F)cc2s1	?	4.78µM*	-4.0%	17.8µM*	-1.8%	?
CCN(CC)CCn1c2ccccc2c2nc3ccccc3nc21	9.4%	21.3µM*	?	·	?	?
NC(N)=N[C@@H]1C(O)[C@H](N=C(N)N)[C@@H](O)C(O)[C@H]1O (stereo partly specified)	·	·	·	7.7%[9.22 µM]	·	·
COc1ccc(-c2cc(C(=O)N3CC(C)CC(C)C3)c3ccccc3n2)cc1 (stereo unspecified)	2.2%	?	-5.4%	·	1.9%	-1.0%
CCc1ccc(Nc2nnc(SCC(=O)NC(=O)CN3CCCC3=O)s2)cc1	15.1%	3.01µM*	3.0%	·	-0.3%	7.5%
O=C(c1cn(-c2ccccc2)nc1-c1cccs1)N(CCO)Cc1ccccc1	-7.6%	?	-5.8%	?	-1.0%	-9.5%
O=S1(=O)c2ccccc2N(Cc2cccc(C(F)(F)F)c2)c2ccccc21	·	-8.2%	·	·	·	·
Cc1noc(C(=O)Nc2ccc(F)cc2F)c1Cl	14.5%	-3.2%	27.2%	·	17.1%	10.0%
CCc1ccc(NC(=S)Nc2cccc(OC)c2)cc1	5.5%	21.3µM*	2.4%	6.9%	-6.7%	6.0%
SMILES	p53 reactivator	FLuc modulator	Rab9 promoter act	SMN2 splice up	NPC1 promoter act	ELG1 genotoxic
O=C(Nc1ccc(C(F)(F)F)cc1)c1ccc2nc[nH]c2c1	5.6%	?	18.5%	-1.4%	18.3%	-3.3%
COc1cc(NC(=O)CN(C)S(=O)(=O)c2ccc3[nH]c4c(c3c2)CCCC4)cc(OC)c1OC	·	-12.3%	·	·	·	·
CCOC(=O)c1c(SCC(=O)Nc2nc3ccc(C)cc3s2)nc(=O)[nH]c1C	·	-12.8%	·	·	·	·
CCCCC/C=C\C[C@@H](O)/C=C/C=C\CCC(=O)O	·	·	·	-1.0%	·	·
COc1ccc(-c2cc3nc(C)cc(-c4ccc(OC)cc4)n3n2)cc1	13.2%	?	-0.9%	·	1.0%	2.5%
CCC(C)n1c(SCc2ccc(F)cc2Cl)nc2ccsc2c1=O (stereo unspecified)	·	4.2%	·	·	·	·
CCOc1cccc2cc(C(=O)N3CCOCC3)c(=O)oc12	21.2%	5.5%	-2.0%	·	-4.0%	2.7%
CCOc1ccccc1NC(=O)N1CCc2c(sc(C)c2CC)C1c1ccccc1 (stereo unspecified)	·	0.0%	·	·	·	·
COc1ccc(OCc2cc(C(=O)N(C)Cc3nccn3C)no2)c2ccccc12	-10.8%	6.3%	-0.1%	·	-3.1%	-4.9%
COc1ccccc1/C=C/C(=O)c1ccc(NC(C)=O)cc1	?	15.1µM*	-0.5%	·	7.9%	-0.8%
CC(=O)Nc1ccc(NC(=O)c2cc(=O)c3cc(C)c(C)cc3o2)cc1	8.8%	2.69µM*	3.0%	·	-1.2%	5.1%
CCN(CC)c1ccc(Nc2cc3n(c(=O)n2)CCc2cc(OC)c(OC)cc2-3)cc1	-4.2%	23.9µM*	17.0%	·	0.8%	-0.5%
CC(C)C(=O)NNC(=O)CSc1nnnn1C(C)C	4.7%	0.8%	-9.7%	-2.8%	-4.5%	0.0%
COc1cccc(NC(=O)Nc2ccncc2)c1	1.2%	?	18.2%	·	-1.1%	-2.3%
O=C1c2ccccc2-c2n[nH]c3cccc1c23	·	·	6.1%[46.1 µM]	9.7%	?	·
Cc1ccc(-n2ncc3c2ncn2c(C)nnc32)cc1C	?	5.36µM*	2µM*	?	2.51µM*	?
C/C(=N\NC(=O)c1cccs1)c1ccc2c(c1)OCO2	14.7%	?	?	?	?	?
CC(=O)Nc1ccc(NC(=O)c2cc(-c3cccs3)on2)cc1	·	-8.8%	·	·	·	·
FB(F)F	·	·	·	24.6%	·	·
N#CC/C(N)=N/NC(=O)CCCNc1ncc(C(F)(F)F)cc1Cl	16.7%	-2.4%	?	15.8µM*	19.9%	10.5%
Cc1ccc(OCC(=O)Nc2ccc3c(c2)OCCO3)cc1C	10.3%	16.9µM*	13.5%	-16.7%	6.2%	?
